Reference: PubChem BioAssay (Tox21)
Results filed as inconclusive are left out. Activity calls are given as the source filed them. Unless noted, calls come from the whole dose curve; as a rule, active = well fitted curve in the direction sought with a large enough effect in the repeat runs; inconclusive = weak or mixed curves; inactive = no such curve, though single readings can be large; an effect the other way counts as inactive or inconclusive.

Columns and labels:
[1] = qHTS assay to identify aromatase inhibitors - cell viability counter screen (AID 743084);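 note: cells stimulated with testosterone during compound exposure; nearly all actives have a fitted effect of over 55% in size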
[2] = biological target: Aryl hydrocarbon receptor (Homo sapiens) (UniProt P35869); assay: qHTS assay to identify small molecule that activate the aryl hydrocarbon receptor (AhR) signaling pathway (AID 743085);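 note: HG2L7.5c1 human HepG2 liver cells with stably integrated DRE-driven firefly reporter; series mostly up to about 70 µM; nearly all actives have a fitted effect of over 15% in size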
Aryl hydrocarbon receptor (Homo sapiens), sequence (P35869 whole entry, looked up): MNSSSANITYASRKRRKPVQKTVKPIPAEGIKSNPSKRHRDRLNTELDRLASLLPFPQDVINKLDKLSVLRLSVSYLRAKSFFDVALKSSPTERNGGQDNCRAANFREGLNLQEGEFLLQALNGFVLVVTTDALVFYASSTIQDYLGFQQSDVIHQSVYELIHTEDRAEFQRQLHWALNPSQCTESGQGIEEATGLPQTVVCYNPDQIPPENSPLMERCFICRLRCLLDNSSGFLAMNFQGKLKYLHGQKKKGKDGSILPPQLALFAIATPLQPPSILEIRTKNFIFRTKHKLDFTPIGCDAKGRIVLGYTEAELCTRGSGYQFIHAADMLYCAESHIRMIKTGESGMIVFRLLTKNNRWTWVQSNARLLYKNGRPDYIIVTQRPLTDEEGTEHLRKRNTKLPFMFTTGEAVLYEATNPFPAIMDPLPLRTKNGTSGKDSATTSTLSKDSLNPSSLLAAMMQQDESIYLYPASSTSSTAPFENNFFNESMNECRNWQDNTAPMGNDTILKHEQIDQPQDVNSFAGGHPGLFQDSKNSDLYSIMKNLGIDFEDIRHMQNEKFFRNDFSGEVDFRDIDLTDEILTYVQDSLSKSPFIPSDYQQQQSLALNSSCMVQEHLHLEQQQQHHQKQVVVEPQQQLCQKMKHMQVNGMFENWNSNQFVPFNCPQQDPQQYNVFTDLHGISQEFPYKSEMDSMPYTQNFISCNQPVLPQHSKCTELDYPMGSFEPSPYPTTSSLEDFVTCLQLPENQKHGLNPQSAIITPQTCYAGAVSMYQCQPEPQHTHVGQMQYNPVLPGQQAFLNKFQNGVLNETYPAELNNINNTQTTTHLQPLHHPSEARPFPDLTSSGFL
How it was run: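 Luminescence (ONE-Glo) from a dioxin-responsive-element luciferase reporter in HG2L7.5c1 HepG2 cells after 24 hr compound exposure at 37C; viability measured by CellTiter-Fluor fluorescence beforehand.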

[3] = qHTS assay to identify small molecule that activate the aryl hydrocarbon receptor (AhR) signaling pathway - cell viability counter screen (AID 743086);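 note: HepG2 liver cells carrying the AhR DRE luciferase reporter; series mostly up to about 70 µM; nearly all actives have a fitted effect of over 45% in size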
How it was run: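 HepG2-AhR-luc (HG2L7.5c1) cells, 4000/well, were preincubated 5 h at 37C, exposed to compound in qHTS format for 24 hr at 37C, then given CellTiter-Fluor for 30 min; viability was read as fluorescence in the reporter wells.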

[4] = biological target: Peroxisome proliferator-activated receptor gamma (Homo sapiens) (UniProt P37231); assay: qHTS assay to identify small molecule antagonists of the peroxisome proliferator-activated receptor gamma (PPARg) signaling pathway (AID 743191; calls by dose curve; note: series mostly up to about 63 µM; nearly all actives have a fitted effect of over 30% in size)
Peroxisome proliferator-activated receptor gamma (Homo sapiens), sequence (P37231 whole entry, looked up): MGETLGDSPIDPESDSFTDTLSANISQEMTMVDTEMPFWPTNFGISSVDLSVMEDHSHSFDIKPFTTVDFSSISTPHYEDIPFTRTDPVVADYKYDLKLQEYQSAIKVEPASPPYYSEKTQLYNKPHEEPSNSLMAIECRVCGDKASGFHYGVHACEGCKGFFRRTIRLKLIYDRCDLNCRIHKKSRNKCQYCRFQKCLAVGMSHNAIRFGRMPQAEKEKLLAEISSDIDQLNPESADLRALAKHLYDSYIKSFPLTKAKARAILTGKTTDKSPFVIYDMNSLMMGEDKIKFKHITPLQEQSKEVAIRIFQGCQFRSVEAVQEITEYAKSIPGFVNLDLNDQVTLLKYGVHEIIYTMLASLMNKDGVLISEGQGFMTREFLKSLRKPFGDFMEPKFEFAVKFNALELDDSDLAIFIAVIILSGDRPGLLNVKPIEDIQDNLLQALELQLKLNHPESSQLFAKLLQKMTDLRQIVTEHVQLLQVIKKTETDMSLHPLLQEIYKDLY
How it was run: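 GeneBLAzer PPARg UAS-bla HEK293H cells carrying a UAS-driven beta-lactamase reporter were plated at 3000 cells/well, preincubated 5 h at 37C, then given compound for 17 h at 37C; LiveBLAzer B/G FRET substrate was read after 1 h at room temperature.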

[5] = qHTS assay to identify small molecule antagonists of the peroxisome proliferator-activated receptor gamma (PPARg) signaling pathway - cell viability counter screen (AID 743194); settings: Potency: co-treated with 50 nM rosiglitazone; note: nearly all actives have a fitted effect of over 55% in size
How it was run: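 PPARg-UAS-bla HEK293H cells were plated, rested 5 h at 37 C, then treated with compounds plus rosiglitazone (50 nM final) for 17 h at 37 C; viability was then read by CellTiter-Glo luminescence after 30 min at room temperature.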

[6] = qHTS assay for small molecule agonists of the antioxidant response element (ARE) signaling pathway (AID 743202; active = well fitted activation curve with a large enough effect in the signal ratio in the repeat runs, not every such curve was filed as active; the % refers to the signal ratio; note: potency is the fitted concentration of half-maximal effect)
How it was run: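 Read-out: LiveBLAzer B/G FRET substrate fluorescence after 2 h at room temperature, following 16 h compound treatment at 37 C of HepG2 cells carrying an ARE-driven beta-lactamase reporter.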

[7] = qHTS assay for small molecule agonists of the antioxidant response element (ARE) signaling pathway - cell viability counter screen (AID 743203; calls by dose curve; note: nearly all actives have a fitted effect of over 55% in size)
How it was run: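 ARE-bla HepG2 cells were plated, rested 5 h at 37C/5% CO2, then exposed to compounds in DMSO for 16 h. Viability was read as CellTiter-Glo luminescence after 30 min at room temperature, in the same wells as the ARE screen.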

[8] = qHTS assay for small molecule activators of the heat shock response signaling pathway (AID 743210; active = well fitted activation curve with a large enough effect in the signal ratio in the repeat runs, with a control signal flat, not every such curve was filed as active; the % refers to the signal ratio; note: series mostly up to about 63 µM)
How it was run: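 HSE-bla HeLa cells (beta-lactamase reporter under heat shock response elements) were exposed to compounds for 5 h at 37 C, then loaded with LiveBLAzer B/G FRET substrate for 2.5 h at room temperature before fluorescence reading.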

[9] = qHTS assay to identify small molecule agonists of the peroxisome proliferator-activated receptor delta (PPARd) signaling pathway - cell viability counter screen (AID 743211); note: nearly all actives have a fitted effect of over 55% in size
How it was run: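 Viability was measured as CellTiter-Glo luminescence (30 min, room temperature) in the same wells as the beta-lactamase readout. GeneBLAzer PPARd UAS-bla HEK293H cells received compound after 5 h plating and were incubated 17 h at 37 C.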

[10] = biological target: Peroxisome proliferator-activated receptor delta (Homo sapiens) (UniProt Q03181); assay: qHTS assay to identify small molecule agonists of the peroxisome proliferator-activated receptor delta (PPARd) signaling pathway (AID 743212; calls by dose curve)
Peroxisome proliferator-activated receptor delta (Homo sapiens), sequence (Q03181 whole entry, looked up): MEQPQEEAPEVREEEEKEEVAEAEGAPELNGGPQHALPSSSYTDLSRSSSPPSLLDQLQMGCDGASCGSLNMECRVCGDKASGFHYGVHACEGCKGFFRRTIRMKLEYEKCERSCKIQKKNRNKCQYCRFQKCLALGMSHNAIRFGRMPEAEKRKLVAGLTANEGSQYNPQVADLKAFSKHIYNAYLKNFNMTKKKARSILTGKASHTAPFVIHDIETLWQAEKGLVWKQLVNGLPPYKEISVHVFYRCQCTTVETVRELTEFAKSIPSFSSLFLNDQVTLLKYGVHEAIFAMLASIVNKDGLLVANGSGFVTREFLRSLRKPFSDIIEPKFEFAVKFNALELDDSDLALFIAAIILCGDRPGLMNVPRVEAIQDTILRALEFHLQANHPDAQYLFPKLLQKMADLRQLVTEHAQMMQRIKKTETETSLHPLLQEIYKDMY
How it was run: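 GeneBLAzer PPARd UAS-bla HEK293H cells (beta-lactamase reporter under UAS control), plated and rested 5 h at 37 C, then exposed to compounds in DMSO at 37 C; LiveBLAzer B/G FRET substrate added, 2 h room temperature, fluorescence read.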

[11] = qHTS assay to identify small molecule antagonists of the peroxisome proliferator-activated receptor delta (PPARd) signaling pathway - cell viability counter screen (AID 743213); note: nearly all actives have a fitted effect of over 50% in size
How it was run: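 CellTiter-Glo was added to PPARd-bla HEK293H wells following 17 h compound treatment in the presence of 300 nM L165041. Luminescence was recorded after 30 min at room temperature.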

[12] = biological target: Peroxisome proliferator-activated receptor delta (Homo sapiens) (UniProt Q03181); assay: qHTS assay to identify small molecule antagonists of the peroxisome proliferator-activated receptor delta (PPARd) signaling pathway (AID 743215; active = well fitted inhibition curve with a large enough effect in the signal ratio in the repeat runs, not every such curve was filed as active; the % refers to the signal ratio;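 note: cells stimulated with agonist L165041 at 300 nM final during compound exposure; series mostly up to about 62 µM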)
How it was run: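 PPARd-bla HEK293H cells (UAS-bla reporter) preincubated 5 h, then given compound plus 300 nM final L165041 agonist for 17 h at 37 C. Beta-lactamase activity read by LiveBLAzer B/G FRET substrate fluorescence after 2 h at room temperature.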

[13] = qHTS assay to identify small molecule agonists of the farnesoid-X-receptor (FXR) signaling pathway - cell viability counter screen (AID 743218); note: nearly all actives have a fitted effect of over 45% in size
How it was run: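 FXR-UAS-bla HEK 293T cells exposed to compounds for 16 h at 37C. Cytotoxicity read in the same wells by CellTiter-Glo luminescence after 30 min at room temperature, following the beta-lactamase FRET read.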

[14] = biological target: Vitamin D3 receptor (Homo sapiens) (UniProt P11473); assay: qHTS assay to identify small molecule agonists of the vitamin D receptor (VDR) signaling pathway (AID 743222; calls by dose curve)
Vitamin D3 receptor (Homo sapiens), sequence (P11473 whole entry, looked up): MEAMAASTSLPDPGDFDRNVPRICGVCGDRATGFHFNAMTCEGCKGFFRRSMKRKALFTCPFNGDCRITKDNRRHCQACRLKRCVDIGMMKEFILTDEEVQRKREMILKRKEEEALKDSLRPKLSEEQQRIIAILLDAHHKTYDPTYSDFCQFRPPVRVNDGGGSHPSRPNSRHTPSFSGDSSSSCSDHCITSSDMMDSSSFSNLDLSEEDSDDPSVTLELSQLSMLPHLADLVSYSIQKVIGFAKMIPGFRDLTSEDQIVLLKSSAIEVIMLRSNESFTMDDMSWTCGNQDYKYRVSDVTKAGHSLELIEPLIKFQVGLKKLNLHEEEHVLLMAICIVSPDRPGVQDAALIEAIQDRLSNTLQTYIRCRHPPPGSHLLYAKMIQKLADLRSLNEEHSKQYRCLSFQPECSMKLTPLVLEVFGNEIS
How it was run: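 VDR-bla cells plated 4 h at 37 C, then exposed to compounds for 16 h at 37 C. Beta-lactamase reporter activity measured by fluorescence after 2 h room-temperature loading with LiveBLAzer B/G FRET substrate.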

[15] = biological target: Vitamin D3 receptor (Homo sapiens) (UniProt P11473); assay: qHTS assay to identify small molecule antagonists of the vitamin D receptor (VDR) signaling pathway (AID 743223; active = well fitted inhibition curve with a large enough effect in the signal ratio in the repeat runs, not every such curve was filed as active; the % refers to the signal ratio)
How it was run: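 Antagonist mode: compound added to VDR-bla cells alongside agonist 1alpha,25-dihydroxyvitamin D3 (3 nM final), incubation 16 h at 37C. Read-out is LiveBLAzer FRET fluorescence, 2 h at room temperature.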

[16] = qHTS assay for small molecule activators of the heat shock response signaling pathway - cell viability counter screen (AID 743209); note: nearly all actives have a fitted effect of over 50% in size
How it was run: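 HSE-bla HeLa cells plated overnight, then exposed to Tox21 compounds (23 nL in DMSO) for 5 h at 37 C. After the bla reporter read, CellTiter-Glo was added in the same wells and luminescence read after 30 min at room temperature.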

[17] = biological target: Bile acid receptor (Homo sapiens) (UniProt Q96RI1); assay: qHTS assay to identify small molecule antagonists of the farnesoid-X-receptor (FXR) signaling pathway (AID 743217; active = well fitted inhibition curve with a large enough effect in the signal ratio in the repeat runs, not every such curve was filed as active; the % refers to the signal ratio)
Bile acid receptor (Homo sapiens), sequence (Q96RI1 whole entry, looked up): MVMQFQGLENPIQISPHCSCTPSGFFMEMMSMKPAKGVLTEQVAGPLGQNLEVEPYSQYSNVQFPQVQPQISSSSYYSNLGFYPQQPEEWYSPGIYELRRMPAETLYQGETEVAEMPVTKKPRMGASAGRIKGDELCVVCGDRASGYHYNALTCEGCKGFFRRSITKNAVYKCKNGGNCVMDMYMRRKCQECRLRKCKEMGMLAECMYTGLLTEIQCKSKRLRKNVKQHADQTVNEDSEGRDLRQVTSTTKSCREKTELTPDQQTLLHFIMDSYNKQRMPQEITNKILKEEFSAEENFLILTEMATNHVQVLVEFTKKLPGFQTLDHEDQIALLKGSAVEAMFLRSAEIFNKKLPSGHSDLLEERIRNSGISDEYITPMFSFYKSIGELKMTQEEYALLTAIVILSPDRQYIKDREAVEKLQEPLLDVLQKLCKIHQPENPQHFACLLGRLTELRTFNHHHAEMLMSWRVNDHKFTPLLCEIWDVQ
How it was run: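 FXR-UAS-bla HEK 293T cells (beta-lactamase reporter) given compound plus chenodeoxycholic acid (50 uM final), 16 h at 37C. LiveBLAzer B/G FRET substrate added for 2 h at room temperature; fluorescence read.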

[18] = biological target: Bile acid receptor (Homo sapiens) (UniProt Q96RI1); assay: qHTS assay to identify small molecule agonists of the farnesoid-X-receptor (FXR) signaling pathway (AID 743220; active = well fitted activation curve with a large enough effect in the signal ratio in the repeat runs, not every such curve was filed as active; the % refers to the signal ratio)
How it was run: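 Beta-lactamase reporter under UAS control in GeneBLAzer FXR HEK 293T cells (5000/well) measured with LiveBLAzer FRET substrate after 2 h at room temperature. Compound exposure lasted 16 h at 37C.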

[19] = qHTS assay to identify small molecule antagonists of the farnesoid-X-receptor (FXR) signaling pathway - cell viability counter screen (AID 743221; active = well fitted cell-killing curve with a large enough effect in the repeat runs, not every such curve was filed as active; note: nearly all actives have a fitted effect of over 50% in size)
How it was run: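 Cytotoxicity counter screen run in the FXR-bla reporter wells: HEK 293T cells exposed to compound with 50 uM (final) chenodeoxycholic acid for 16 h, 37 C, then viability measured by CellTiter-Glo luminescence after 30 min, room temperature.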

[20] = biological target: Peroxisome proliferator-activated receptor gamma (Homo sapiens) (UniProt P37231); assay: qHTS assay to identify small molecule agonists of the peroxisome proliferator-activated receptor gamma (PPARg) signaling pathway (AID 743094; active = well fitted activation curve with a large enough effect in the signal ratio in the repeat runs, not every such curve was filed as active; the % refers to the signal ratio)
How it was run: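 GeneBLAzer PPARg UAS-bla HEK293H cells were plated, rested 5 h, then exposed to compounds for 17 h at 37C. Beta-lactamase activity was read by LiveBLAzer B/G FRET substrate fluorescence after 1 h at room temperature.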

Measured: Potency

NC(=O)c1cc([N+](=O)[O-])cc([N+](=O)[O-])c1
active: [6] 23.7 µM
inactive: [1] | [2] | [3] | [4] | [5] | [7] | [8] | [9] | [10] | [11] | [12] | [13] | [14] | [15]

O=P(O)(Oc1ccccc1)Oc1ccccc1
inactive: [1] | [2] | [3] | [4] | [5] | [6] | [7] | [16] | [8] | [9] | [11] | [17] | [13] | [18] | [19] | [15]

COC(=O)C(C)Oc1ccc(Oc2ccc(Cl)cc2Cl)cc1 (stereo not drawn)
inactive: [1] | [2] | [3] | [4] | [5] | [6] | [7] | [16] | [8] | [9] | [10] | [11] | [12] | [17] | [13] | [18] | [19] | [14] | [15]

C1CCC(C2CCCCC2)CC1
inactive: [1] | [2] | [3] | [20] | [5] | [16] | [8] | [9] | [11] | [12] | [17] | [18] | [14] | [15]

ClCC(Cl)Cl
inactive: [1] | [2] | [3] | [4] | [5] | [7] | [16] | [8] | [9] | [10] | [11] | [12] | [13] | [19] | [14]

Cc1cccc(C#N)c1
inactive: [1] | [2] | [3] | [20] | [5] | [6] | [7] | [16] | [8] | [9] | [12] | [17] | [13] | [18] | [19] | [14]

C=CC1CC=CCC1 (stereo not drawn)
inactive: [1] | [2] | [3] | [4] | [5] | [6] | [7] | [16] | [8] | [9] | [10] | [11] | [12] | [17] | [13] | [18] | [14]

C#CCN1C(=O)COc2cc(F)c(N3C(=O)C4=C(CCCC4)C3=O)cc21
inactive: [1] | [2] | [3] | [20] | [5] | [16] | [8] | [9] | [10] | [11] | [12] | [13] | [19] | [14] | [15]

CC(C)NCC(O)c1ccc(N)c(C#N)c1 (stereo not drawn)
inactive: [1] | [2] | [3] | [4] | [5] | [6] | [7] | [16] | [8] | [9] | [10] | [12] | [17] | [19]

Nc1cc2c3c(c1)C(c1ccccc1)=N[C@@H](NC(=O)c1cccnc1)C(=O)N3CC2
inactive: [1] | [2] | [3] | [4] | [5] | [6] | [7] | [16] | [8] | [9] | [10] | [12] | [13] | [19] | [14]

C#C[C@]1(O)C=C[C@H]2[C@@H]3CCC4=CC(=O)CC[C@@H]4[C@H]3CC[C@@]21CC
inactive: [1] | [2] | [3] | [5] | [7] | [16] | [8] | [9] | [10] | [13] | [19] | [14]

CNC(=O)Oc1cccc(C(C)C)c1
inactive: [1] | [2] | [3] | [5] | [6] | [7] | [16] | [8] | [9] | [13] | [19] | [14] | [15]

O=C(O)c1ccc2[nH]cc(CCCCN3CC=C(c4ccccc4)CC3)c2c1
inactive: [1] | [2] | [3] | [5] | [7] | [16] | [9] | [10] | [11] | [12] | [13] | [19] | [14] | [15]

O=C(O)c1cccc(Cl)c1
inactive: [1] | [2] | [3] | [4] | [5] | [7] | [16] | [8] | [9] | [11] | [12] | [17] | [13] | [18] | [19] | [14] | [15]

C[N+](=O)[O-]
inactive: [1] | [2] | [3] | [4] | [5] | [7] | [16] | [8] | [9] | [10] | [11] | [12] | [13] | [14] | [15]

CNC(=O)Oc1ccc(N(C)C)c(C)c1
inactive: [1] | [2] | [3] | [5] | [7] | [16] | [8] | [9] | [10] | [11] | [12] | [17] | [13] | [18] | [19]

CS(=O)(=O)c1cc(C(F)(F)F)ccc1C(=O)c1cnoc1C1CC1
inactive: [1] | [2] | [3] | [5] | [6] | [7] | [16] | [8] | [9] | [11] | [12] | [13] | [19] | [14] | [15]

CNCC(=O)c1ccc(O)c(O)c1
inactive: [1] | [2] | [3] | [4] | [5] | [7] | [16] | [9] | [13] | [19] | [14]
